This is part of a sample that, as a whole, favours compounds with a hit. Of some 83,000 tested, about 20% had one in any assay.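 Cell lines were cultured in 96-well plates, exposed to a single compound concentration, and assessed for percent growth 48 hours later.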 Activity calls are given as the source filed them. The calls were made as follows: active = growth percent below 10; inactive = the rest.
Legend:
Test in all cases: NCI-60 one-dose screen, 48 h (100 = growth as untreated, 0 = no growth, -100 = all killed)
Conditions in all cases: 10 µM
[1] = system: SR leukemia
[2] = system: RPMI-8226 leukemia
[3] = system: OVCAR-8 ovarian
[4] = system: OVCAR-4 ovarian
[5] = system: SK-OV-3 ovarian
[6] = system: IGROV1 ovarian
[7] = system: OVCAR-3 ovarian
[8] = system: HS 578T breast
[9] = system: NCI/ADR-RES ovarian
[10] = system: T-47D breast
[11] = system: BT-549 breast
[12] = system: MDA-MB-435 melanoma
[13] = system: SW-620 colon
[14] = system: MCF7 breast
[15] = system: HCT-116 colon
[16] = system: HCC-2998 colon
[17] = system: KM12 colon
[18] = system: MDA-MB-468 breast
[19] = system: OVCAR-5 ovarian

Measured: growth

COc1ccc(-c2ccc(SCC(=O)Nc3ccc(C#N)cc3)nn2)cc1
inactive: [1] 89.2% | [2] 91% | [3] 88.8% | [4] 83.8% | [5] 91.6% | [6] 88.4% | [7] 121% | [8] 67.8% | [9] 83.7% | [10] 79.5% | [11] 88.6% | [12] 98.8% | [13] 102% | [14] 88.8% | [15] 87% | [16] 104% | [17] 99.9% | [18] 88.1%

CN1C(=O)N(C)C2SC(N/N=C/c3ccc(F)cc3)=NC21 (stereo not drawn)
inactive: [1] 11.7% | [2] 77% | [3] 66.8% | [19] 77.9% | [4] 77.2% | [8] 33.5% | [9] 13% | [10] 37.9% | [13] 30.1% | [14] 21.6% | [15] 24.9% | [16] 69.8% | [17] 28.2%
active: [7] -41.9% | [11] 9.3% | [12] -28.8% | [18] -12.3%

COc1ccc(NC(=O)Cn2c(/C=C/c3ccc(N(C)C)cc3)nc3ccccc3c2=O)cc1
inactive: [1] 72.5% | [2] 57.1% | [3] 21% | [4] 58.7% | [5] 24.7% | [6] 47.2% | [7] 26.9% | [8] 65.7% | [9] 32.2% | [10] 44.2% | [12] 54.3% | [13] 48% | [14] 21.5% | [15] 28.6% | [16] 63% | [17] 50.5%
active: [11] -9.99% | [18] -25.4%

COc1ccc(CN2[C@@H](C(=O)NCc3ccc(C(=O)NO)cc3)Cc3c([nH]c4ccccc34)[C@@H]2C)cc1
inactive: [1] 14.5% | [2] 20.1% | [3] 27.9% | [4] 40.1% | [6] 12.4% | [7] 11.1% | [9] 68.8% | [10] 13.9% | [11] 43.6% | [14] 15.8% | [16] 14.6% | [17] 20.4%
active: [5] -8.39% | [8] -5.59% | [12] -36.4% | [13] -31.3% | [15] 9.97% | [18] 7.58%

Cc1ccc(F)cc1N/C=c1\s/c(=C(\C#N)C(=O)Nc2ccccc2)n(-c2ccccc2)c1=O
inactive: [1] 75.4% | [2] 84.9% | [3] 53.9% | [19] 72.5% | [6] 61.5% | [7] 99% | [8] 37% | [9] 42.6% | [10] 76.7% | [11] 99.7% | [12] 98.5% | [13] 105% | [14] 38.8% | [15] 42% | [16] 92.1% | [17] 84.8% | [18] 53%
active: [4] -26.9%

O=C(Cn1nc(-c2ccccc2)ccc1=O)NNC(=S)NC1CCCCC1
inactive: [1] 89.4% | [2] 97% | [3] 112% | [19] 105% | [4] 114% | [6] 104% | [7] 122% | [8] 101% | [9] 105% | [10] 82% | [11] 111% | [12] 110% | [13] 113% | [14] 99.4% | [15] 112% | [16] 114% | [17] 109% | [18] 103%

COc1cc(/C=C/C(=O)c2ccc(F)cc2)ccc1Oc1nc(Nc2ccc(F)cc2)nc(N(C)C)n1
active: [1] 4.07% | [13] 2.33%
inactive: [2] 24.2% | [3] 42.7% | [19] 93.1% | [4] 56.1% | [6] 93.8% | [7] 64.2% | [8] 59.3% | [10] 28.5% | [11] 88.6% | [12] 68.5% | [14] 16.6% | [15] 30.2% | [16] 89% | [17] 61% | [18] 28%

Cc1ccc(-c2cc(C(=O)N=Nc3c(O)[nH]c4ccccc34)c3ccccc3n2)cc1
active: [1] 5.31% | [3] -15.8% | [4] 1.61% | [7] -65.7% | [9] -16.9% | [12] 5.71% | [13] 8.14% | [14] 6.61% | [15] -15.8%
inactive: [19] 69.4% | [5] 91.2% | [6] 60.1% | [8] 12.4% | [10] 43.8% | [11] 34.5% | [16] 48.4% | [17] 23.9% | [18] 26.3%

COc1ccc(NC(=O)CSc2nnc(-c3ccc4nc(-c5ccc(Cl)cc5)[nH]c4c3)o2)cc1
inactive: [1] 43.5% | [2] 56.5% | [3] 14.1% | [19] 79.9% | [6] 78.4% | [7] 55.3% | [8] 35.2% | [9] 81.3% | [10] 96.7% | [11] 29.9% | [14] 17.1% | [15] 23.2% | [16] 111% | [17] 60.4% | [18] 90.8%
active: [4] -2.09% | [12] -7.51% | [13] 1.97%

CC(=O)c1cc(C(=O)N2c3ccccc3Sc3ccccc32)n2ccc(C)cc12
active: [1] 6.72% | [15] 7.08% | [18] 3.44%
inactive: [2] 19.8% | [3] 45.9% | [19] 66.8% | [4] 51.7% | [6] 37.1% | [7] 58% | [8] 53.7% | [9] 18.4% | [10] 20.8% | [11] 16% | [12] 28% | [13] 25.6% | [14] 26.5% | [16] 32.7% | [17] 28.3%

Cc1cc(=O)oc2cc(OCCCCOc3ccc(/C=C/C(=O)Nc4ccc(F)c(Cl)c4)cc3)ccc12
inactive: [1] 89% | [2] 92.6% | [3] 85.2% | [4] 37.9% | [5] 122% | [6] 109% | [7] 97.2% | [8] 111% | [9] 88.7% | [10] 67.1% | [11] 93.2% | [12] 92.7% | [13] 96.9% | [15] 87.6% | [16] 123% | [17] 91.3% | [18] 120%

CC1CC(c2ccc(N(C)C)cc2)=NN1c1nc(O)c(C2=c3cc(Br)ccc3=NC2=O)s1 (stereo not drawn)
inactive: [1] 67.6% | [2] 28.1% | [3] 83% | [4] 94.5% | [6] 110% | [7] 73.6% | [8] 70% | [10] 66.7% | [11] 85% | [12] 102% | [13] 78.9% | [14] 78.6% | [15] 66.8% | [16] 32.1% | [17] 73.2% | [18] 54.2%
active: [9] 7.99%

CC1(c2ccccc2)NC(=O)N(CC(=O)Nc2ccc(C(=O)/C=C/c3ccccc3)cc2)C1=O (stereo not drawn)
inactive: [1] 14.4% | [3] 65.1% | [19] 89.2% | [4] 60.9% | [5] 121% | [6] 61.7% | [7] 37.7% | [8] 71.5% | [9] 87.5% | [10] 18.3% | [11] 36% | [13] 32.4%
active: [12] -23% | [14] -19.6% | [15] -65% | [16] -15.6% | [17] -73% | [18] -2.64%

COc1ccc(/C=C/C(=O)c2ccc(NC(=O)CN3C(=O)NC(C)(c4ccccc4)C3=O)cc2)cc1 (stereo not drawn)
inactive: [1] 61.6% | [3] 93.3% | [19] 102% | [4] 78.3% | [5] 106% | [6] 90.3% | [7] 78.2% | [8] 81.3% | [9] 102% | [10] 38.6% | [11] 71.6% | [12] 16.7% | [13] 88.8% | [15] 12.8% | [16] 102% | [17] 49.3% | [18] 49.4%
active: [14] 4.86%

CC1=C(c2cc(-c3ccc(Cl)cc3)c(C#N)c(N)n2)C(c2ccccc2)NC(=S)N1 (stereo not drawn)
inactive: [4] 81.3% | [5] 126% | [6] 65.7% | [7] 17.1% | [8] 75.3% | [9] 37.9% | [10] 54.5% | [11] 42.1% | [12] 25.3% | [13] 45.7% | [14] 31.6% | [16] 83.3% | [17] 49.5% | [18] 35%
active: [1] 2.54% | [2] 9.51% | [3] 5.74% | [15] -18.8%

COc1ccc(/C=C/C(=O)c2ccc(S(=O)(=O)NCCNc3nc(Nc4ccc(F)cc4)nc(N(C)C)n3)cc2)cc1
active: [1] 3.4% | [14] -15.2% | [15] -67% | [17] -26.1% | [18] -3.57%
inactive: [2] 10.5% | [3] 50.6% | [19] 42.5% | [4] 21.8% | [6] 43.6% | [7] 15.7% | [8] 39% | [10] 18.4% | [11] 36.2% | [12] 25.1% | [13] 26.4% | [16] 59.3%
